# High-throughput results from PubChem.
# HCMV inh: inhibitors of human cytomegalovirus; activity change, negative = inhibition, % at 57.5 µM; actives 4.5% (n = 410,000); AID 1259415; HFF cells, HCMV-luciferase reporter, 72 h; hits give low values; in the data active = activity change below about -60%; inconclusive = no clear call, values can overlap the other calls; inactive = above about -39%
#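 Cell-based, HFFs, 1000 cells/well, 16 h 37C; cpds in DMSO + HCMV-luc, MOI 1 PFU/cell; 72 h 37C; OneGlo luminescence after 5 min RT; norm. to buffer vs Salinomycin 10uM.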
# FMDV inh: blocks foot and mouth disease virus; Potency, µM (top dose mostly 57.9 µM), for inactives: at the highest dose activity change, negative = inhibition, hits mostly inhibitors; AID 1159524; FMDV antiviral cell-based qHTS; actives 1.2% (n = 410,000); calls by dose curve; tested in HEK293T cells; note: read-out not given here; potency is the fitted concentration of half-maximal effect; nearly all actives have a fitted effect of over 45% in size
# VACV Venus inh: vaccinia inhibition (Venus reporter). Vaccinia virus Venus reporter expression, fluorescence. Potency, µM (top dose mostly 36.5 µM), for the others: at the top dose activity change, negative = inhibition, hits mostly inhibitors. actives 0.46% (n = 330,000). AID 720580; calls by dose curve; tested in A549 cells; note: potency is the fitted concentration of half-maximal effect; nearly all actives have a fitted effect of over 30% in size
# HCV inhibitor: inhibitors of hepatitis C virus infection. Huh7.5.1 HCVcc-Cre infection, luciferase reporter, 44 h. actives 3.4% (n = 340,000). Potency, µM (top dose mostly 41.8 µM), for the others: at the top dose activity change, negative = inhibition, most hits filed as inhibitors. AID 651820; note: potency is the fitted concentration of half-maximal effect
#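 Antiviral activity was scored by luciferase reporter output from cells infected with HCVcc-Cre (~0.5 moi) in presence of compound, 44 h infection period, cells seeded 1,000/well 4 h prior.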
# Vaccinia mCherry: vaccinia inhibition (mCherry reporter). actives 0.63% (n = 310,000). Potency, µM (doses to about 36.5 µM), inactives show at the highest dose activity change, negative = inhibition, hits mostly inhibitors. AID 720579. Vaccinia virus mCherry reporter infection, fluorescence; calls by dose curve; tested in A549 cells; note: potency is the fitted concentration of half-maximal effect; nearly all actives have a fitted effect of over 35% in size
# Sm TGR block: blocks Schistosoma mansoni thioredoxin glutathione reductase. Q962Y6. purified TGR, DTNB reduction, TNB absorbance 405 nm. Potency, µM (top dose mostly 114 µM), for inactives: at the top dose activity change, negative = inhibition, hits mostly inhibitors. actives 3% (n = 360,000). AID 485364; note: potency is the fitted concentration of half-maximal effect; nearly all actives have a fitted effect of over 60% in size
#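 First, TGR (20 nM dispensed) and NADPH were mixed with compound. Second, a 15 min room-temperature incubation followed. Third, further NADPH and then DTNB were added to start the reaction. Finally, TNB absorbance was monitored kinetically.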
# Numbers without * were called inactive; i = inactive; ? = inconclusive; nt = not tested or not shown; [ ] = dose if it differs, or a comment. This is a sample that favours compounds with a hit; in the whole collection about 9.3% have one here. Unless noted, calls come from the whole dose curve; as a rule, active = well fitted curve in the direction sought with a large enough effect; inconclusive = small, poorly fitted or top-dose-only effect, or another doubt; inactive = no such curve, though single readings can be large; an effect the other way counts as inactive or inconclusive. % is set by controls: 0 for no effect and ±100 for the full control effect.
SMILES,HCMV inh,FMDV inh,VACV Venus inh,HCV inhibitor,Vaccinia mCherry,Sm TGR block
COc1cccc(/C=C/C(=O)c2ccc(NS(=O)(=O)c3ccc(C)cc3)cc2)c1,-70*,-24%,?,?,?,-4%
Cc1noc(C)c1C(=O)OCC(=O)c1ccc[nH]1,24,2%,nt,-5%,nt,-2%[11.4 µM]
O=[N+]([O-])c1nn(-c2ccc3c(c2)OCCO3)n(O)c1=Nc1ccccc1,-95*,7.9µM*,-10%,?,-14%,-6%
CCOc1cccc2sc(=NC(=O)CCS(=O)(=O)c3ccc(F)cc3)n(C)c12,?,?,-21%,?,-14%,-11%
COCCCNCCCCOc1ccc(OCc2ccccc2)cc1,?,55%,-19%,11µM*,-3%,nt
COc1ccc(-c2sc3ccc(N4CCOCC4)cc3c2C#CC2(O)CCCCC2)cc1,64,?,?,2.8µM*,?,nt
Cc1cc(/C=C(\C#N)C(=O)Nc2ccccc2)c(C)n1-c1ccc(C(=O)O)cc1,-17,-24%,11%,?,3%,0%
[O-][n+]1c2ccccc2c2n1CCN1CCOC21c1ccc(Cl)cc1 (stereo unspecified),11,30%,-20%,?,?,2%
NS(=O)(=O)c1ccc(N/N=C/c2ccc(C(=O)O)cc2)c([N+](=O)[O-])c1,-25,-14%,nt,10%,nt,-1%
O=C(N/N=C/c1cc2c(cc1[N+](=O)[O-])OCO2)c1ccc2c(c1)OCO2,29,-9%,0%,-25%,8%,2%
Clc1cccc2c1Sc1ccccc1CC2N1CCNCC1 (stereo unspecified),?,-22%,?,10µM*,?,3%
Cc1ccc(-c2cc(C(=O)N3CC(C)OC(C)C3)c3ccccc3n2)o1 (stereo unspecified),13,-6%,-12%,13%,-17%,40µM*
Cc1cn2c(=O)cc(COc3ccccc3NC(=O)c3ccc(C(C)(C)C)cc3)nc2s1,17,-14%,-23%,nt,-27%,9%
O=C(CC1C=Cc2ccccc2N1C(=O)c1ccccc1)c1ccccc1 (stereo unspecified),-2,-25%,-19%,10µM*,-10%,-3%
O=C(Nc1ccccc1F)C(=Cc1sc(N2CCOCC2)nc1-c1ccccc1)C(=O)Nc1ccccc1F,-70*,0%,0%,-8%,i,-13%
COc1ccc(-c2noc(CN(C(=O)COc3cc(C)c(Br)c(C)c3)C(C)C)n2)cc1,?,-20%,-14%,nt,i,8%
CCC(C)NC(=O)c1ccc2c(c1)N(Cc1cccc(Cl)c1)C(=O)c1ccccc1S2=O (stereo unspecified),0,-12%,-4%,nt,-12%,9%
O=C(NCC(c1cccnc1)N1CCOCC1)C(=O)Nc1ccc(F)cc1 (stereo unspecified),37,19%,-9%,nt,-8%,-4%
CC(C)C(CC(=O)NCc1ccco1)c1ccco1 (stereo unspecified),7,17%,nt,15%,nt,22µM*
O=C1CCCCCN1Cc1nnc(SCc2nc3ccccc3s2)n1-c1ccccn1,-107*,94%,nt,-5%,nt,-3%
COc1ccc(-c2cc(C)no2)cc1S(=O)(=O)N1CCN(c2cccc(C)c2)C(C)C1 (stereo unspecified),-74*,?,?,10µM*,?,-13%
CC(=O)c1sc(N/N=C/c2cccc(O)c2)nc1C,173,26%,-20%,-24%,-16%,-18%
O=C1c2ccccc2C(=O)N1CCC(=O)N1CCc2ccccc21,80,3%,nt,0%,nt,nt
Fc1ccccc1CSc1nncn1NCc1cccs1,39,0%,nt,17%,nt,-21%
CC(C)Oc1ccc(CNC(=O)C2CCCCN2S(=O)(=O)c2ccc(F)cc2)cc1 (stereo unspecified),-16,21%,-5%,nt,-16%,4%
SMILES,HCMV inh,FMDV inh,VACV Venus inh,HCV inhibitor,Vaccinia mCherry,Sm TGR block
Cc1ccc(-n2nc3ccc(NC(=S)NC(=O)/C=C/c4ccco4)cc3n2)cc1,-68*,9%,-8%,2%,-10%,-15%
O=c1c2cccnc2[nH]c(=S)n1CCCN1CCN(c2ccccc2F)CC1,-30,0%,-9%,-2%,i,-23%
Cc1ccc(S(=O)(=O)N/N=C\c2ccc([N+](=O)[O-])o2)cc1C,13,2%,-5%,8%,-7%,-2%
COC(=O)CCCC1=CC2=CC(=O)C(C)(OC(=O)c3cccs3)C(=O)C2=CN1Cc1ccc2c(c1)OCO2 (stereo unspecified),10,-13%,-2%,1%,-10%,-29%
COc1ccc2ccccc2c1/C=N/Nc1ccc(Cl)c(C(=O)O)c1,46,7%,12%,12%,?,?
COc1ccccc1-c1cc(C(F)(F)F)nc(S(=O)(=O)CCCC(=O)NC(C)C)n1,-22,8.9µM*,-10%,?,-8%,-2%
Cc1c(O)cccc1C(=O)N[C@@H](CSc1ccccc1)[C@H](O)CN1C[C@H]2CCCC[C@H]2C[C@H]1C(=O)NC(C)(C)C,2,?,?,10µM*,?,28%
COc1cccc(N2CCN(C(=O)c3ccc(CS(=O)c4cccc(Cl)c4)o3)CC2)c1 (stereo unspecified),-69*,-22%,-19%,nt,5%,-32%
COc1ccc2c(c1)CC/C(=C\C=C\c1ccccc1)C2=O,-10,0%,nt,?,nt,45µM*
CCOc1ccc(C(=O)CC(C(=O)O)N2CCN(Cc3ccccc3)CC2)cc1 (stereo unspecified),nt,-9%,nt,-4%,nt,7.9µM*
COc1ccccc1-c1noc2ncnc(Nc3ccccc3C)c12,-40,-20%,-15%,-29%,i,3%
CCC(=O)N1CCN(c2ccc(NC(=O)COc3ccccc3Cl)cc2)CC1,?,32µM*,nt,11µM*,nt,-7%
O=C(CCCOc1ccccc1)NCCc1nc2ccccc2[nH]1,13,9%,0%,19%,-16%,-4%
Cc1nc2c(=O)n(C)c(=O)n(C)c2nc1Cl,-103*,?,-21%,14µM*,?,6.3µM*
C/C=C/C(=O)Nc1cccc(C2=NOC3(C2)C[C@@H](C(N)=O)N(C(=O)c2cc([N+](=O)[O-])cc([N+](=O)[O-])c2C)C3)c1 (stereo partly specified),-74*,3%,-10%,7%[8.37 µM],i,3%
FC(F)(F)c1ccc(N2CCN(Cc3ccc4c(c3)OCO4)CC2)nc1,-64*,0%,-22%,-14%,i,-15%
CCSc1nnc(NC(=O)C(C(F)(F)F)C(F)(F)F)s1,-2,-13%,nt,-12%,nt,40µM*
Cc1ccc2sc(N(CCCN(C)C)C(=O)c3ccco3)nc2c1C,-62*,-3%,-20%,nt,-21%,-2%
